# Test results: paper PMC7862700, “An all-to-all approach to the identification of sequence-specific readers for epigenetic DNA modifications on cytosine”
# Key:
# Test in all cases: DAPPL (digital affinity profiling via proximity ligation, sequencing); 10 mM Tris-HCl pH 7.5, 50 mM NaCl, 1 mM DTT, 4% glycerol, room temperature, 30 min; GST-TFs on glutathione beads, 16-mer random dsDNA library, 0.1% formaldehyde crosslink after washing; high values mean tight binding
# Conditions in all cases: protein: recombinant; tags: N-terminal GST; dsDNA, one strand shown
# FLI1 = biological target: T1, FLI1 (Homo sapiens, UniProt Q01543 1-452)
# T1 sequence: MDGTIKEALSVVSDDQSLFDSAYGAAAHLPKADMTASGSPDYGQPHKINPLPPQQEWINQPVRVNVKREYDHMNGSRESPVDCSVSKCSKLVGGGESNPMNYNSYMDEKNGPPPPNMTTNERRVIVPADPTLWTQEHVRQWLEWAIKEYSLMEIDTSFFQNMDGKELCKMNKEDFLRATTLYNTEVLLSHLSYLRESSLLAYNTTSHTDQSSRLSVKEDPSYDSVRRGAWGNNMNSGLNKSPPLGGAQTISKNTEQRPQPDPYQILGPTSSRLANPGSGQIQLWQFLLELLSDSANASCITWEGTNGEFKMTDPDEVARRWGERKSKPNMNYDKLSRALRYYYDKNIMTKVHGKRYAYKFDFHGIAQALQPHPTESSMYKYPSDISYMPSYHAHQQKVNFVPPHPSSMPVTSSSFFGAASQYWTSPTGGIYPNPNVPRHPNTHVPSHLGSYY
# Procedure, shortened: (§1)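 Human transcription factors were made in yeast as GST fusions, captured on glutathione beads and barcoded with DNA. With a tag-only sample included, the pool was incubated with 200 nmole of a random double-stranded 16-mer DNA library in Tris/NaCl/DTT/glycerol buffer at room temperature for 30 min, then crosslinked with 0.1% formaldehyde after washing, ligated by proximity, amplified and sequenced. For binding signal, each hexamer's read frequency for a factor is divided by its frequency for the tag-only sample.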
# GABPA = biological target: T2, GABPA (Homo sapiens, UniProt Q06546 1-454)
# T2 sequence: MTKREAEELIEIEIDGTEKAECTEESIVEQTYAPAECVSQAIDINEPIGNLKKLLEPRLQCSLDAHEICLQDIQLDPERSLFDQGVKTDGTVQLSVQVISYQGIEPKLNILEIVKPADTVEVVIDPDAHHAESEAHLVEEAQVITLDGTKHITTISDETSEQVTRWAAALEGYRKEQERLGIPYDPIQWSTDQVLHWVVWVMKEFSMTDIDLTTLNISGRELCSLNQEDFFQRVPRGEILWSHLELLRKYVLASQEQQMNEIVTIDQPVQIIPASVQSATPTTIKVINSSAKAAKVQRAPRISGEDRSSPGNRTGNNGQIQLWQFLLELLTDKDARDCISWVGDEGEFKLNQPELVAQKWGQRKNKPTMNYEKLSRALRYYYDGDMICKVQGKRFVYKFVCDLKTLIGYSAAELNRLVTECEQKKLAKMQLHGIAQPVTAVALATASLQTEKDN
# Procedure, shortened: as §1
# ERG = biological target: T3, ERG (Homo sapiens, UniProt P11308 1-479)
# T3 sequence: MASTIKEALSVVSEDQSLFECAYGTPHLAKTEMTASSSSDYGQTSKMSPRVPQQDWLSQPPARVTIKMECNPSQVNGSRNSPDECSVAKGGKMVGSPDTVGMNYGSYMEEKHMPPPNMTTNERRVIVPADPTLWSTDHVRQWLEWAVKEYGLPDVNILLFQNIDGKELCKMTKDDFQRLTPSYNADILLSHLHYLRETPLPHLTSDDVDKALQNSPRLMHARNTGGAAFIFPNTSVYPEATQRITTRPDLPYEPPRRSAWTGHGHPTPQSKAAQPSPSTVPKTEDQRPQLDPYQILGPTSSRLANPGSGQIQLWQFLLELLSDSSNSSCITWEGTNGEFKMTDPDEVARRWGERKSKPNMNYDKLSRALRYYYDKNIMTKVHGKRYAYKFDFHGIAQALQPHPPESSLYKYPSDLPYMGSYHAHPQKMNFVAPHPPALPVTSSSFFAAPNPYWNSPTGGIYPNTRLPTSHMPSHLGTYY
# Procedure, shortened: as §1
# EHF = biological target: T4, EHF (Homo sapiens, UniProt Q9NZC4 1-300)
# T4 sequence: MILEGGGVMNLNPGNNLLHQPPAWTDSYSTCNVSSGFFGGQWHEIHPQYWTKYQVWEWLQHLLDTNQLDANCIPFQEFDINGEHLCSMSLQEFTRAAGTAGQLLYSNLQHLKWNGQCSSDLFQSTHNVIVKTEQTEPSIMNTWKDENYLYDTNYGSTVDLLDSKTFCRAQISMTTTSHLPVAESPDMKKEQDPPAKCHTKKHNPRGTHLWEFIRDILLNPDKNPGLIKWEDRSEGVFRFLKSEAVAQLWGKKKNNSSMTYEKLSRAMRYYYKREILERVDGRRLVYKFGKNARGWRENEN
# Procedure, shortened: as §1
# ELK3 = biological target: T5, ELK3 (Homo sapiens, UniProt P41970 1-407)
# T5 sequence: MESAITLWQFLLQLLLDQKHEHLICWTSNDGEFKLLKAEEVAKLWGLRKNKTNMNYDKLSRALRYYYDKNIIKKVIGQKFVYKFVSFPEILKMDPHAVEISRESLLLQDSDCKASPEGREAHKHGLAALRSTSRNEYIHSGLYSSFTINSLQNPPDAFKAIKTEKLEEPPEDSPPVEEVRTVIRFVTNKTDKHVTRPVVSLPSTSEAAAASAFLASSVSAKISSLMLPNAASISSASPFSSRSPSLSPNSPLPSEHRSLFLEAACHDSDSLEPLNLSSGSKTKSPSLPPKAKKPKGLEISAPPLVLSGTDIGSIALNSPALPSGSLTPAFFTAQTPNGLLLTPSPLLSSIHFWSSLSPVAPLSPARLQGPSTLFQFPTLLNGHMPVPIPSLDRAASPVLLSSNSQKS
# Procedure, shortened: as §1
# SPIC = biological target: T6, SPIC (Homo sapiens, UniProt Q8N5J4 1-248)
# T6 sequence: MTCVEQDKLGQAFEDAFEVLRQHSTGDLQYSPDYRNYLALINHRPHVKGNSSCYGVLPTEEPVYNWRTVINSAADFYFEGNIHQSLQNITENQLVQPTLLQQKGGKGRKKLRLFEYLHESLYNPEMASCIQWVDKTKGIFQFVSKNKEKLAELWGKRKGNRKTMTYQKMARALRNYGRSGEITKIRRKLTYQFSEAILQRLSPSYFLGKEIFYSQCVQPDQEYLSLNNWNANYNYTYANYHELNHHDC
# Procedure, shortened: as §1
# ETV2 = biological target: T7, ETV2 (Homo sapiens, UniProt O00321 1-342)
# T7 sequence: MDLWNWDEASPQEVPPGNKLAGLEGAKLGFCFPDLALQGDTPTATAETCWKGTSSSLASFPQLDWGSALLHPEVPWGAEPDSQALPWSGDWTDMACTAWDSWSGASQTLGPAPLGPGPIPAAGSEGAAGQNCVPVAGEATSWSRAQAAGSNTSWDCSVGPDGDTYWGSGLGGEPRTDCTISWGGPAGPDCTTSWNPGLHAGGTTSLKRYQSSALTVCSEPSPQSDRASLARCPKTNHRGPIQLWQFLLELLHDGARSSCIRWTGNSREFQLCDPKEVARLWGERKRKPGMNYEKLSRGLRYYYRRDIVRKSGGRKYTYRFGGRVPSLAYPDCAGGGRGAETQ
# Procedure, shortened: as §1
# ETV1 = ETV1 (Homo sapiens, UniProt P50549 1-477)
# ETV1, sequence (P50549 whole entry): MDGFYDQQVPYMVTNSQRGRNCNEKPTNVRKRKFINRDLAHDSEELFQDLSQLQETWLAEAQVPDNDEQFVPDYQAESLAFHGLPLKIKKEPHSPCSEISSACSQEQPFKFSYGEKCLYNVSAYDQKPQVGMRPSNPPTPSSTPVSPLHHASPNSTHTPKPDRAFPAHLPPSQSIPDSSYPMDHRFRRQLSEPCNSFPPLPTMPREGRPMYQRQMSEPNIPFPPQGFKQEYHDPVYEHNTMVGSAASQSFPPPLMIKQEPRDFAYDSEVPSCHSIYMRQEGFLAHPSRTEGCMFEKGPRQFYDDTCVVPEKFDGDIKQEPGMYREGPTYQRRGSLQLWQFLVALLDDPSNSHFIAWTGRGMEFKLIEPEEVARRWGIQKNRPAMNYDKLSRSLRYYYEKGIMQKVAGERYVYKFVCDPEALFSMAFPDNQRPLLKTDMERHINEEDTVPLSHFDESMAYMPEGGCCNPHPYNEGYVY
# Procedure, shortened: as §1
# ERF = biological target: T8, ERF (Homo sapiens, UniProt P50548 1-548)
# T8 sequence: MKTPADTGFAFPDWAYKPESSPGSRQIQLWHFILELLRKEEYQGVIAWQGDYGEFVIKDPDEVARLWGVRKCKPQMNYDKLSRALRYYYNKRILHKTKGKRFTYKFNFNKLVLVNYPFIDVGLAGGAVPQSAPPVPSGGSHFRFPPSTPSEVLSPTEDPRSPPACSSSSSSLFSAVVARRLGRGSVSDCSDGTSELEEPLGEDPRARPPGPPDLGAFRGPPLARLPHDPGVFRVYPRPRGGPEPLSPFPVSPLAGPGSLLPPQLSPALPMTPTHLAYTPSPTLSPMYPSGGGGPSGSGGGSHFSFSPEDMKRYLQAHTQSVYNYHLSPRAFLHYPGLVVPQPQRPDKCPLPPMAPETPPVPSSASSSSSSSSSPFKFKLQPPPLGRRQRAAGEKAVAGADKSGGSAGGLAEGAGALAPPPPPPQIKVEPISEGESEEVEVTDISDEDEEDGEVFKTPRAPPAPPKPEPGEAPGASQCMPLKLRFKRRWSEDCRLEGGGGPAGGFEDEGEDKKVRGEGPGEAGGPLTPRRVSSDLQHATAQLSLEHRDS
# Procedure, shortened: as §1
# ETS2 = biological target: T9, ETS2 (Homo sapiens, UniProt P15036 1-469)
# T9 sequence: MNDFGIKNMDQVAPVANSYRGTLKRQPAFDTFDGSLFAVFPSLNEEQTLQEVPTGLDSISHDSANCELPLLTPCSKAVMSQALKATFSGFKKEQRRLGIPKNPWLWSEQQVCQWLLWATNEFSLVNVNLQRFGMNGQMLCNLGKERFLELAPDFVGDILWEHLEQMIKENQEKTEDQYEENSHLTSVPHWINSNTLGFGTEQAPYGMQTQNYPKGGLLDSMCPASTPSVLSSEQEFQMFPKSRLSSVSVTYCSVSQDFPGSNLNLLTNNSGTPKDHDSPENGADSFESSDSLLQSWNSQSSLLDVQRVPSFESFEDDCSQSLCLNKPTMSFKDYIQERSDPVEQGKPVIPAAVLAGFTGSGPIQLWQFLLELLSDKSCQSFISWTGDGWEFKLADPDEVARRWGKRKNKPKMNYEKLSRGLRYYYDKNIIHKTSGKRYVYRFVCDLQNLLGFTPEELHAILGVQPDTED
# Procedure, shortened: as §1
# ELK1 = biological target: T10, ELK1 (Homo sapiens, UniProt P19419 1-428)
# T10 sequence: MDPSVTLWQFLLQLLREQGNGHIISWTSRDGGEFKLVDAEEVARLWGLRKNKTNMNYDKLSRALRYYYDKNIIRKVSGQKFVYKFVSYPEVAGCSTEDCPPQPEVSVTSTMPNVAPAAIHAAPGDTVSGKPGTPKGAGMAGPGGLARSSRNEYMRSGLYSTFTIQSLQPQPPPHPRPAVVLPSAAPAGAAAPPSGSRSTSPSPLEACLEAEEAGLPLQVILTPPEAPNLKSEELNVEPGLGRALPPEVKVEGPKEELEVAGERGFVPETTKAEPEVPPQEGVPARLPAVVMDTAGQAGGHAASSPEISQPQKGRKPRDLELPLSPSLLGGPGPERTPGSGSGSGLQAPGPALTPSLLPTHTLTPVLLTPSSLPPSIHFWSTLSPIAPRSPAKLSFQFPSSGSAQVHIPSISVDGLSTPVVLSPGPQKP
# Procedure, shortened: as §1
# ELF4 = ELF4 (Homo sapiens, UniProt Q99607 1-663)
# ELF4, sequence (Q99607 whole entry): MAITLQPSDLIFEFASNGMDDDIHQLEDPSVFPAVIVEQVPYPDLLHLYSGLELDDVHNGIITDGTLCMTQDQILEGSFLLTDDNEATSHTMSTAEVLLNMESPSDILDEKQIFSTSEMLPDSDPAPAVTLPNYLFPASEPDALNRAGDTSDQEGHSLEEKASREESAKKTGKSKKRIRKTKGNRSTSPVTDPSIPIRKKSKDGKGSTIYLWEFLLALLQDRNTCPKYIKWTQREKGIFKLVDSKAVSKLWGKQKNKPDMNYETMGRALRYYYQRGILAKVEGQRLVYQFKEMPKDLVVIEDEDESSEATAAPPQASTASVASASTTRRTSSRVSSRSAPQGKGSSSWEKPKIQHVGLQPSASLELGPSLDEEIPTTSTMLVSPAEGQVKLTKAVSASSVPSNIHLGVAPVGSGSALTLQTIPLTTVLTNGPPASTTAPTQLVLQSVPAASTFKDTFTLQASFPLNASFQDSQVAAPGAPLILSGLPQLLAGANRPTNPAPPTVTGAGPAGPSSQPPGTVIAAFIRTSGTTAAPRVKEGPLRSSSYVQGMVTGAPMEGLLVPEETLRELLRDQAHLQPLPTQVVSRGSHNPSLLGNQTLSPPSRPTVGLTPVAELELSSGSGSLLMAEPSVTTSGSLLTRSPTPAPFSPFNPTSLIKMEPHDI
# Procedure, shortened: as §1
# ELK4 = biological target: T11, ELK4 (Homo sapiens, UniProt P28324-2 1-405)
# T11 sequence: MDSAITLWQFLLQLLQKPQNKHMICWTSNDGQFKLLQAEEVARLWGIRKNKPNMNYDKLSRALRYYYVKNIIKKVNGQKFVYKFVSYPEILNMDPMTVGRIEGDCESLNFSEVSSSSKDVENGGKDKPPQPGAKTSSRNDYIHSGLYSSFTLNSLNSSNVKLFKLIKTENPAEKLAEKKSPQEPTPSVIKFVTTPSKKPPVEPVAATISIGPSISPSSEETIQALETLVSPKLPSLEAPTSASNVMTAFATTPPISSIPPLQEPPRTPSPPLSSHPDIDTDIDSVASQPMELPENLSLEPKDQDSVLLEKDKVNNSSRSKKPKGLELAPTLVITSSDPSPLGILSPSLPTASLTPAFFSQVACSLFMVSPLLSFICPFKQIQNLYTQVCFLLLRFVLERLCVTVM
# Procedure, shortened: as §1
# ETV3L = biological target: T12, ETV3L (Homo sapiens, UniProt Q6ZN32 1-361)
# T12 sequence: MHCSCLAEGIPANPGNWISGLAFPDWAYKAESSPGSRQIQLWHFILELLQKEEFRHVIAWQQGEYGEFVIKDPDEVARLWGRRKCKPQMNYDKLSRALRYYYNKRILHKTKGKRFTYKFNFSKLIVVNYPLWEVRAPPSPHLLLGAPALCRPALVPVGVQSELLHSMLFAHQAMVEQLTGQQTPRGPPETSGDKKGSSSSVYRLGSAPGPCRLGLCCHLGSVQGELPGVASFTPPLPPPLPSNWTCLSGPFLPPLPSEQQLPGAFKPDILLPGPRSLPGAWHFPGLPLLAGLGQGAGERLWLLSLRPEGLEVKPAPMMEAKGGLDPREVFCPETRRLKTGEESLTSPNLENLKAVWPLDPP
# Procedure, shortened: as §1
Sequence,binding signal (FLI1),binding signal (GABPA),binding signal (ERG),binding signal (EHF),binding signal (ELK3),binding signal (SPIC),binding signal (ETV2),binding signal (ETV1),binding signal (ERF),binding signal (ETS2),binding signal (ELK1),binding signal (ELF4),binding signal (ELK4),binding signal (ETV3L)
GTCGAC,"1.04 fold enrichment (6-mer frequency, TF over GST control)","1.02 fold enrichment (6-mer frequency, TF over GST control)","1.07 fold enrichment (6-mer frequency, TF over GST control)","1.01 fold enrichment (6-mer frequency, TF over GST control)","1.06 fold enrichment (6-mer frequency, TF over GST control)","1.07 fold enrichment (6-mer frequency, TF over GST control)","1.02 fold enrichment (6-mer frequency, TF over GST control)","1 fold enrichment (6-mer frequency, TF over GST control)","1.07 fold enrichment (6-mer frequency, TF over GST control)","1.04 fold enrichment (6-mer frequency, TF over GST control)",,,,
GACTGC,"1.03 fold enrichment (6-mer frequency, TF over GST control)","1.11 fold enrichment (6-mer frequency, TF over GST control)",,,,,,,"1.03 fold enrichment (6-mer frequency, TF over GST control)",,"1.03 fold enrichment (6-mer frequency, TF over GST control)","1.01 fold enrichment (6-mer frequency, TF over GST control)","1.08 fold enrichment (6-mer frequency, TF over GST control)","1.02 fold enrichment (6-mer frequency, TF over GST control)"
